Measurements from PubChem BioAssay AID504832 (National Center for Advancing Translational Sciences (NCATS), 2011).
Among all 310,000 compounds or so, about 18,000 (5.8%) were called active. Roughly 22% stayed inconclusive and do not appear here. The entries come from a sample that favours actives as a whole. A number with no mark means an inactive call. Calls come from the whole dose curve; as a rule, active = well fitted inhibition curve with a large enough effect; inconclusive = small, poorly fitted or top-dose-only effect, or another doubt; inactive = no such curve, though single readings can be large or run the other way.

Assay: Primary qHTS for delayed death inhibitors of the malarial parasite plastid, 48 hour incubation
Conditions: P. falciparum luciferase growth in erythrocytes; series mostly up to 28.7 µM; activity change, negative = inhibition: at the top concentration
Procedure, shortened: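 Cell-based growth assay: transgenic P. falciparum expressing firefly luciferase, cultured in red cells within RPMI 1640 containing 0.5% w/v Albumax, 24 mM bicarbonate and gentamycin. A drop in luciferase activity indicates inhibition.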
% is set by controls: 0 for no effect and ±100 for the full control effect; potency is the fitted concentration of half-maximal effect.

SMILES | Potency | activity change, negative = inhibition
COc1ccc(N2CCN(C(=O)CCNC(=O)c3ccc(Br)cc3)CC2)cc1 | – | -16.9%
Cc1ccccc1N1CCN(C2CCCN(C(=O)c3ocnc3C)C2)CC1 (stereo unspecified) | – | -4.29%
CCc1ccc(Nc2n[n+](-c3ccccc3)c(-c3cccc(Cl)c3Cl)s2)cc1 | 4.15 µM (active) | –
O=C(Nc1ccccc1-c1nc2ccccc2[nH]c1=O)c1cccs1 | – | 14.3%
CC(=O)Nc1ccc(NC(=O)C2CCCN2S(=O)(=O)c2cccc(C(F)(F)F)c2)cc1 (stereo unspecified) | – | 56.5%
Cc1ccc(CC2CC(=O)N(c3cc(C)ccc3C)C2=O)cc1 (stereo unspecified) | – | 4.56%
CCOC(=O)c1c(CN(C)C)n(-c2ccccc2)c2cc(Br)c(O)cc12 | 1.17 µM (active) | –
Cc1ccc(CN2C(=O)CCC2C(=O)NCCCN2CCCCC2C)cc1 (stereo unspecified) | – | 27%
Cc1ccc(C(=O)N/C(=C\c2ccc(F)cc2)C(=O)NCCN2CCOCC2)cc1 | – | 17.7%
COc1ccc(-n2c(C)cc(C(=O)COC(=O)c3cc(OC)c(OC)cc3NC(=O)c3cccs3)c2C)cc1 | 4.15 µM (active) | –
O=C(Nc1ccccc1)C1CCN(C(=O)c2ccc(Br)cc2)CC1 | – | -23.3%
COc1ccc2cc(C(=O)C3CCCN(C(=O)c4sc(C)nc4C)C3)ccc2c1 (stereo unspecified) | – | -15.4%
O=C(O)C1CCC(CNS(=O)(=O)c2ccc(Br)cc2)CC1 (stereo unspecified) | – | -9.14%
CC(C)(C)c1cc(NC(=O)NN2CCOCC2)nn1-c1c(Cl)cc(Cl)cc1Cl | 10.4 µM (active) | –
Cc1cc(C(F)F)nn1CC(=O)NC1CCCCCC1 | – | 10.4%
COc1ccc(-c2nnc3n2CCCCC3)cc1 | – | 17.4%
COc1ccc(NC(=O)CN(C)C(=O)c2ccc(NC3CC3)c([N+](=O)[O-])c2)cc1 | – | -29.9%
Cc1cccc(NC(=O)C2CCCN(C(=O)Nc3ccc(F)cc3)C2)c1C (stereo unspecified) | – | 0.936%
Cc1[nH]c(C)c(S(=O)(=O)N2CCN(c3cccc(C(F)(F)F)c3)CC2)c1C(=O)N1CCCC1 | – | 0.0799%
COc1ccc(CNC(=O)CCN2C(=O)c3ccccc3C2=O)cc1 | – | -4.91%
N#CC1(NC(=O)COC(=O)Cc2n[nH]c(=O)c3ccccc23)CCCCC1 | – | 23.3%
CCn1c(CC(=O)Nc2ccccc2C)nnc1SCC(=O)NC1=NCCS1 | – | -5.51%
CC(=O)Nc1c2c(nn1-c1cccc(C)c1)CSC2 | – | 0%
Cc1ccc(-c2c[n+](CC(=O)Nc3ccccc3)c3n2CCC3)cc1 | 7.38 µM (active) | –
COc1ccc(NC(=O)[C@H](NC(=O)[C@@H]2Cc3ccccc3CN2)c2ccccc2)cc1 | – | -16.2%
COc1cc(/C=N/NC(=O)c2ccc(N3CCCC3=O)cc2)ccc1O | – | 45.3%

SMILES | Potency | activity change, negative = inhibition
COc1ccc(-c2c3c(=O)n(C)c(=O)n(C)c3cn2NC(C)=O)cc1 | – | -2.03%
O=C(Nc1cccc(F)c1)NC1CCCc2ccccc21 (stereo unspecified) | – | -36.1%
CCOCCn1c(-c2ccccc2)nc2ccccc21 | – | 0.39%
CC1(C)CC(=O)c2ccc(O)cc2O1 | – | -6.62%
Cc1ccc(SCC(=O)NNC(=O)c2ccc(S(C)(=O)=O)cc2)cc1 | – | 34.9%
COc1cc(SC#N)ccc1N=Cc1c(C)[nH]n(-c2ccc(C)cc2)c1=O | 13.1 µM (active) | –
Cc1cc(C)cc(OCc2nnc(SCC(=O)Nc3ccccc3)o2)c1 | – | -7.32%
CNC(=O)O/N=C(\N)Cc1csc2ccc(Cl)cc12 | 3.7 µM (active) | –
CCC(C)[C@H](NC(=O)N1c2ccccc2NC(=O)[C@@H]1C(C)C)C(=O)N[C@@H](Cc1ccccc1)C(=O)O (stereo partly specified) | – | 53%
O=c1ccc(-c2ccc(S(=O)(=O)Nc3ccccc3)o2)n[nH]1 | – | 18.2%
CCc1ccccc1NC(=S)Nc1cc(OC)c(NC(=O)C(C)C)cc1OC | – | -5.66%
COCc1cc(=O)n2[nH]c(C)c(-c3ccccc3)c2n1 | – | -9.29%
O=C(CSc1nc2nccnc2c(=O)n1Cc1cccs1)Nc1ccccc1F | 10.4 µM (active) | –
CCOC(=O)c1sc(N)c(C#N)c1COC(=O)C1=COCCO1 | – | -10.8%
CN(C)/C=C/C(=O)c1ccccc1F | – | -0.84%
Cc1ccccc1C(=O)N1CCC(C(=O)Nc2ccc(S(=O)(=O)N(C)C(C)C)cc2)CC1 | 9.28 µM (active) | –
COC(=O)Cc1ccc(OCC(=O)NC2CCCC2)cc1 | – | -4.97%
O=C(Nc1ccccc1N1CCOCC1)c1ccncc1 | – | -23.9%
Cn1c(=O)c2ccccc2n(CC(=O)Nc2ccc3c(c2)OCCO3)c1=O | – | -17.8%
O=C(Oc1ccc(F)cc1)N1CCOCC1 | – | 1.01%
Cc1ccc(NC(=O)C2CCCN(S(=O)(=O)c3c(C)noc3C)C2)c(C)c1 (stereo unspecified) | – | -11.5%
CN(C)c1nc(=Nc2cccc(Cl)c2)ss1 | 1.04 µM (active) | –
COc1ccc(NC(=O)CSc2nc3ccccc3c(=O)n2C)cc1 | 9.28 µM (active) | –
OC(CNCc1ccc2c(c1)OCO2)COc1ccccc1 (stereo unspecified) | 3.29 µM (active) | –
Cc1ccc(Cc2nnc(SCC(=O)Nc3ccc(C)cc3C)[nH]c2=O)cc1 | – | 10.8%
